# From PubChem BioAssay (Tox21)
# Several values for one entry are separate records, joined by “and”; a condition that tells them apart may be missing. Equal entries are not always repeated. Records with an inconclusive call do not appear. Where a call stands in place of a potency, no number is given. Some compounds were tested as several samples or in several runs, with calls that do not always agree. Activity calls are given as the source filed them. Unless noted, calls come from the whole dose curve.
# Assays:
# [1] = Nuclear factor erythroid 2-related factor 2/antioxidant responsive element (Nrf2/ARE) small molecule agonists: qHTS cell viability counter screen in human keratinocytes (AID 1919968; active = well fitted curve in the direction sought with a large enough effect in the repeat runs; an effect the other way counts as inactive or inconclusive; note: nearly all actives have a fitted effect of over 55% in size; note: potency is the fitted concentration of half-maximal effect)
# How it was run: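 Cytotoxicity was multiplexed with the Nrf2/ARE luciferase assay in the same wells. Stably transfected HaCaT keratinocytes were treated with test compounds for 23 h at 37 C. Cell viability was then measured by CellTiter-Fluor fluorescence.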
# [2] = Nuclear factor erythroid 2-related factor 2/antioxidant responsive element (Nrf2/ARE) small molecule agonists: luciferase reporter gene qHTS assay in human keratinocytes (AID 1919969); note: nearly all actives have a fitted effect of over 35% in size; note: potency is the fitted concentration of half-maximal effect
# [3] = target: Gonadotropin-releasing hormone receptor (Homo sapiens) (UniProt P30968); assay: Human gonadotropin-releasing hormone receptor (GnRHR) small molecule agonists, calcium flux assay in GnRHR-HEK293 cells (AID 1920063); note: nearly all actives have a fitted effect of over 35% in size
# How it was run: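 Agonist activity was measured as intracellular calcium flux in HEK293 cells engineered to stably express human GnRHR. After dye loading for 1 hour at 37 C, compounds in DMSO were added and fluorescence was followed for 3 minutes.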
# [4] = target: KiSS-1 receptor (Homo sapiens) (UniProt Q969F8); assay: Human kisspeptin (KISS1R) small molecule agonists, calcium flux assay in KISS1R-HEK293 cells (AID 1920064; active = well fitted curve in the direction sought with a large enough effect in the repeat runs; an effect the other way counts as inactive or inconclusive)
# How it was run: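 Agonist activity is monitored as intracellular calcium rise in engineered HEK293 cells carrying human KISS1R. Cells are dye-loaded for 1 h at 37 C before compound addition, and fluorescence is recorded for 3 min.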
# [5] = p53 small molecule agonists, cell-based qHTS assay with human liver microsomes (AID 1963577);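 note: p53 response element beta-lactamase reporter cells with liver microsomes plus NADPH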
# How it was run: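 Fluorescence of the beta-lactamase reporter in p53RE-bla cells, detected with LiveBLAzer substrate (2 h, room temperature, dark), served as the read-out after 16 h compound exposure at 37 C with human liver microsomes and NADPH, each 0.5 mg/mL final.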
# [6] = p53 small molecule agonists, cell-based qHTS assay with human liver microsomes: qHTS cell viability counter screen (AID 1963579); note: nearly all actives have a fitted effect of over 45% in size; note: potency is the fitted concentration of half-maximal effect
# How it was run: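 Cytotoxicity counter screen: p53RE-bla, 4,000 cells/well; 5 h settle, 37 C/5% CO2; cpd + HLM 0.5 mg/mL + NADPH 0.5 mg/mL (final); 16 h, 37 C; CellTiter-Glo, 30 min RT, luminescence.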
# [7] = p53 small molecule agonists, cell-based qHTS assay with rat liver microsomes: qHTS cell viability counter screen (AID 1963580); note: nearly all actives have a fitted effect of over 45% in size; note: potency is the fitted concentration of half-maximal effect
# How it was run: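 After the beta-lactamase ratio was read, CellTiter-Glo was added to the same wells and luminescence measured at 30 min; cells had been treated 16 h at 37 C with compounds, rat liver microsomes and NADPH (0.5 mg/mL final each).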
# [8] = p53 small molecule agonists, cell-based qHTS assay: qHTS cell viability counter screen (AID 1963581); note: nearly all actives have a fitted effect of over 45% in size; note: potency is the fitted concentration of half-maximal effect
# How it was run: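 Viability was counter-screened in parallel with the p53 agonist reporter by measuring intracellular ATP luminescence in the same HCT-116 p53RE-bla wells after 16 h compound treatment at 37 C.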
# [9] = p53 small molecule agonists, cell-based qHTS assay (AID 1963582; active = well fitted activation curve with a large enough effect in the signal ratio in the repeat runs, not every such curve was filed as active; the % refers to the signal ratio)
# How it was run: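 Cells carrying a p53-responsive bla reporter are treated with test compounds for 16 h at 37 C; beta-lactamase activity is then detected with LiveBLAzer B/G FRET substrate after 2 h at room temperature.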
# [10] = target: 5-hydroxytryptamine receptor 2A (Homo sapiens) (UniProt P28223); assay: 5-hydroxytryptamine receptor 2A (HTR2A) small molecule antagonists, cell-based qHTS assay (AID 1963586); note: nearly all actives have a fitted effect of over 45% in size
# How it was run: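 CHO cells stably expressing human HTR2A were plated for 18 h at 37 C, then loaded with calcium dye for 1 h. Compounds were preincubated 5 min at room temperature before DOI (4 nM solution) was added. Kinetic fluorescence was read for 3 min.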
# [11] = target: 5-hydroxytryptamine receptor 2A (Homo sapiens) (UniProt P28223); assay: 5-hydroxytryptamine receptor 2A (HTR2A) small molecule agonists, cell-based qHTS assay (AID 1963587); note: nearly all actives have a fitted effect of over 30% in size
# How it was run: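 CHO cells stably expressing human HTR2A, plated 18 h, loaded with calcium dye 1 h at 37 C. Agonist mode: compounds added and intracellular calcium fluorescence recorded kinetically for 2 min at 1 sec intervals.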
# [12] = target: Muscarinic acetylcholine receptor M1 (Homo sapiens) (UniProt P11229); assay: Cholinergic receptor muscarinic 1 (CHRM1) small molecule antagonists, cell-based qHTS assay (AID 1963588); note: nearly all actives have a fitted effect of over 40% in size; note: potency is the fitted concentration of half-maximal effect
# How it was run: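 Compounds were tested at 15 concentrations in three independent runs. Dye-loaded CHRM1-CHO cells were exposed 5 min at room temperature before stimulation by acetylcholine added at 50nM. Intracellular calcium was read kinetically on FDSS for 3 min.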
# [13] = target: Muscarinic acetylcholine receptor M1 (Homo sapiens) (UniProt P11229); assay: Cholinergic receptor muscarinic 1 (CHRM1) small molecule agonists, cell-based qHTS assay (AID 1963589); note: nearly all actives have a fitted effect of over 35% in size; note: potency is the fitted concentration of half-maximal effect
# How it was run: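 Cells were plated and incubated 18 h at 37 C/5% CO2, loaded with calcium dye for 1 h at 37 C, then treated with compounds in DMSO. Fluorescence was recorded kinetically at 1 sec intervals.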
# [14] = cAMP Responsive Elements (CRE) small molecule agonists, cell-based qHTS assay (AID 1963590)
# How it was run: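 Cells carrying a CRE-driven beta-lactamase reporter (HEK 293T) are seeded, incubated overnight (18 h), and treated with test compounds for 3 h at 37 C; reporter activity is then detected with a FRET substrate after 2 h at room temperature.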
# [15] = cAMP Responsive Elements (CRE) small molecule antagonists, cell-based qHTS assay (AID 1963591; active = well fitted inhibition curve with a large enough effect in the signal ratio in the repeat runs, not every such curve was filed as active; the % refers to the signal ratio)
# How it was run: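 Cells (CRE-bla HEK 293T, DMEM with 10% dialyzed FBS and 25 mM HEPES) are seeded and incubated 18 h. Compounds are added with NKH477 agonist at 0.25 uM final for 3 h, then FRET substrate for 2 h.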
# [16] = target: Beta-2 adrenergic receptor (Homo sapiens) (UniProt P07550); assay: Adrenergic beta2 receptor (ADRB2) small molecule antagonists, cell-based qHTS assay (AID 1963592); note: series mostly up to about 92 µM; nearly all actives have a fitted effect of over 50% in size
# How it was run: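 Assay format: CHO-ADRB2 cells, 18-20hr seeding at 37C/5% CO2, then compound plus 1nM isoproterenol agonist mix for 0.5hr RT. Homogeneous time-resolved fluorescence cAMP detection after 1hr, expressed as 665/615 nm ratio.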
# [17] = target: D(2) dopamine receptor (Homo sapiens) (UniProt P14416); assay: Dopamine D2 receptor (DRD2) small molecule agonists, cell-based qHTS assay (AID 1963594); note: nearly all actives have a fitted effect of over 35% in size
# How it was run: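 HEK293 cells stably expressing human DRD2, pre-treated with PDE inhibitor Ro20-1724 (0.1 mM final) and compound 10 min at room temperature, then stimulated with NKH477 (200nM […]) for 30 min. cAMP read by HTRF (665/620 nm).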
# [18] = target: D(2) dopamine receptor (Homo sapiens) (UniProt P14416); assay: Dopamine D2 receptor (DRD2) small molecule antagonists, cell-based qHTS assay (AID 1963595; active = well fitted inhibition curve with a large enough effect in the signal ratio in the repeat runs, with a control signal flat; the % refers to the signal ratio; note: potency is the fitted concentration of half-maximal effect)
# How it was run: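 HEK293 cells stably expressing DRD2, preincubated with 0.1 mM Ro20-1724 and compounds 10 min, were stimulated with 200 nM NKH477 plus 12 nM quinpirole for 30 min at room temperature; cAMP measured by HTRF (665/620 nm).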
# [19] = target: Beta-2 adrenergic receptor (Homo sapiens) (UniProt P07550); assay: Adrenergic beta2 receptor (ADRB2) small molecule agonists, cell-based qHTS assay (AID 1963593);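 note: CHO cells stably overexpressing human ADRB2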
# How it was run: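 CHO cells stably over-expressing ADRB2 were plated overnight at 37C, then dosed with compounds plus a stimulation mix containing 100uM IBMX and 25uM Ro-20-1724 for 0.5hr at room temperature. cAMP was measured by HTRF competition, 1hr.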
# [20] = G protein-coupled receptor (GPCR) small molecule agonists, calcium flux assay: HEK293 wild type cell line counter screen (AID 1920065)
# How it was run: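 Seed cells, incubate 18 h (37 C, 5% CO2); add calcium dye, 1 h at 37 C; pin-transfer compounds, ATP control or DMSO; read fluorescence 480/540 nm each second for 3 min.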
# Sequence of Muscarinic acetylcholine receptor M1 (Homo sapiens) (P11229 whole entry, looked up): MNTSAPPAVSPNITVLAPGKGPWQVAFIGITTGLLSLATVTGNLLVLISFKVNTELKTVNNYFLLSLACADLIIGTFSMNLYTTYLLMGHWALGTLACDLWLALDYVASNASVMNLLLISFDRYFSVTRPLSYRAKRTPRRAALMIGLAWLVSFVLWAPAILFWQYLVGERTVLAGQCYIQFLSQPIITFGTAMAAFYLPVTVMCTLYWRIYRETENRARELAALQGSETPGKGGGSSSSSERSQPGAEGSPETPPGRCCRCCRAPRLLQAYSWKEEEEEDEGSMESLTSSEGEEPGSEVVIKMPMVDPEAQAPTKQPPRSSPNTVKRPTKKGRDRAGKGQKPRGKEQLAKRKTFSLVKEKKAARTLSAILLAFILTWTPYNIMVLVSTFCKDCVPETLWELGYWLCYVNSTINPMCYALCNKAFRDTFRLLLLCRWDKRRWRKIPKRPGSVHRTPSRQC
# Sequence of KiSS-1 receptor (Homo sapiens) (Q969F8 whole entry, looked up): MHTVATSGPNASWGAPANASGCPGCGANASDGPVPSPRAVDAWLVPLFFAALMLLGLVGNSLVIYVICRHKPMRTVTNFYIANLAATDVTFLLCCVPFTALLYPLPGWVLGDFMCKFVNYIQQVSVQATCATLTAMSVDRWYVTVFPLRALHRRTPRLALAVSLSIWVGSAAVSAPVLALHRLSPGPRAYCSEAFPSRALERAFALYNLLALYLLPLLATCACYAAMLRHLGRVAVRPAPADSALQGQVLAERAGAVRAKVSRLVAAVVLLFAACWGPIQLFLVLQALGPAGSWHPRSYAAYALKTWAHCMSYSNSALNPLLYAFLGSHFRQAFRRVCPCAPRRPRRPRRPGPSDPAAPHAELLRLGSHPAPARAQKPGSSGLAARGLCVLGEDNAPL
# Sequence of D(2) dopamine receptor (Homo sapiens) (P14416 whole entry, looked up): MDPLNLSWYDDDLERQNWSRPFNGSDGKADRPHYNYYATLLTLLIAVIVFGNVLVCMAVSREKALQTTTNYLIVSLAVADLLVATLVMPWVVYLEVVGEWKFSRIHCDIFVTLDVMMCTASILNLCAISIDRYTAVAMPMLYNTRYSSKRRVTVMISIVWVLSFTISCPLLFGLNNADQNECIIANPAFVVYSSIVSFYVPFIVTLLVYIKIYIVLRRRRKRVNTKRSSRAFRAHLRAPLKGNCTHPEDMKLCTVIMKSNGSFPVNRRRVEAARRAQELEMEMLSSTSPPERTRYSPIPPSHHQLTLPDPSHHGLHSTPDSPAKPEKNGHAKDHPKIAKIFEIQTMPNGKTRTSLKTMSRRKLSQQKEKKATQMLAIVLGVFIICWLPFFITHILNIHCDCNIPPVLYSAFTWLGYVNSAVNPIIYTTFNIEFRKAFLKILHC
# Sequence of 5-hydroxytryptamine receptor 2A (Homo sapiens) (P28223 whole entry, looked up): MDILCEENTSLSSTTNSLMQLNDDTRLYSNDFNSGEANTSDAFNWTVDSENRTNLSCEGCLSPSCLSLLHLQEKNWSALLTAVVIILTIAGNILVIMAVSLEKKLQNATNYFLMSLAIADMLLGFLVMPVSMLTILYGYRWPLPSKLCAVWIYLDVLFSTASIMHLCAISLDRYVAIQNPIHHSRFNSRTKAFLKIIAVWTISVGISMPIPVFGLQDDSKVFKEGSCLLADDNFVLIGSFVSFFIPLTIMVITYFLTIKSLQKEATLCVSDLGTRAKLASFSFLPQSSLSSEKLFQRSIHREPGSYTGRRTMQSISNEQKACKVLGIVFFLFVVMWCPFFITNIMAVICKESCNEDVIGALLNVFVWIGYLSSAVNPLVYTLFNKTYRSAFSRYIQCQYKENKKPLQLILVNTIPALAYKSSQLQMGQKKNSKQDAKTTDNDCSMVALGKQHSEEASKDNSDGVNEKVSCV
# Sequence of Beta-2 adrenergic receptor (Homo sapiens) (P07550 whole entry, looked up): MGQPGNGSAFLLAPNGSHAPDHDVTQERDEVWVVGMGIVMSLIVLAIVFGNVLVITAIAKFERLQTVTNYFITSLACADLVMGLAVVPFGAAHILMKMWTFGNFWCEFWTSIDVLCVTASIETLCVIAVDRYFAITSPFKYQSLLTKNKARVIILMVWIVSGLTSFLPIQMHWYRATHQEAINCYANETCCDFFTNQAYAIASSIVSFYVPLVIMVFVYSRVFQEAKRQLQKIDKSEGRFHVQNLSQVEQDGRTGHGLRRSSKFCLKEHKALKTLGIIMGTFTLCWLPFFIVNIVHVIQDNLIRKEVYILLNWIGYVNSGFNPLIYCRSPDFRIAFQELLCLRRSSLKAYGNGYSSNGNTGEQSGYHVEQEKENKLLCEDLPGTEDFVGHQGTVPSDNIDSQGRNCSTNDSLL
# Sequence of Gonadotropin-releasing hormone receptor (Homo sapiens) (P30968 whole entry, looked up): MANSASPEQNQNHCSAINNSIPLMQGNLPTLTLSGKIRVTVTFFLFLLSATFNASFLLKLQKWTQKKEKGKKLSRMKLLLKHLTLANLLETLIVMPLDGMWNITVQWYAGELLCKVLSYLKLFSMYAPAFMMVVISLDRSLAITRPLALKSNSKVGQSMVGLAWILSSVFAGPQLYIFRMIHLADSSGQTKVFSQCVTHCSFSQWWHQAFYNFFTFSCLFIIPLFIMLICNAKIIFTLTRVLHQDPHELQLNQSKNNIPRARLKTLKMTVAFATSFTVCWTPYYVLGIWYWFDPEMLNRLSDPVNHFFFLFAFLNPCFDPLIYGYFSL
Compound,Potency [1],Potency [2],Potency [3],Potency [4],Potency [5],Potency [6],Potency [7],Potency [8],Potency [9],Potency [10],Potency [11],Potency [12],Potency [13],Potency [14],Potency [15],Potency [16],Potency [17],Potency [18],Potency [19],Potency [20]
NC(=O)O,inactive,inactive,inactive,inactive,inactive,inactive,inactive,inactive,inactive,inactive,inactive,inactive,inactive,inactive,inactive,inactive,inactive,inactive,–,–
C=CC(=O)OCCCCCC(C)C,inactive,inactive,inactive,inactive,inactive,inactive,inactive,inactive,inactive,inactive,inactive,inactive,inactive,inactive,inactive,inactive,inactive,inactive,inactive,–
C=CCOCC1CO1 (stereo unspecified),inactive,inactive,inactive,inactive,inactive,inactive,inactive,inactive,inactive,inactive,inactive,inactive,inactive,inactive,inactive,inactive,–,inactive,inactive,–
CC1CC(=O)O1 (stereo unspecified),inactive,inactive,inactive,inactive,–,–,inactive,–,–,inactive,inactive,–,inactive,inactive,inactive,inactive,–,inactive,inactive,inactive
CCCCC(CC)COC(=O)Cl (stereo unspecified),inactive,inactive,inactive,inactive,–,inactive,inactive,–,–,inactive,–,inactive,inactive,inactive,–,inactive,–,–,inactive,inactive
CCCCCCCCCl,inactive,inactive,inactive,inactive,inactive,inactive,inactive,inactive,inactive,inactive,inactive,inactive,inactive,inactive,inactive,inactive,inactive,inactive,inactive,–
CC[N+]1(C)CCCC1,inactive,70.3 µM (active) and inactive,inactive,inactive,–,41.8 µM (active) and inactive,inactive,inactive,–,inactive,–,inactive,inactive,inactive,inactive,–,inactive,inactive,inactive,inactive
CC1(C)Cc2cccc(O)c2O1,inactive,inactive,inactive,inactive,–,inactive,inactive,–,–,inactive,inactive,inactive,inactive,inactive,inactive,inactive,inactive,inactive,–,inactive
CCC1(c2ccc(N)cc2)CCC(=O)NC1=O (stereo unspecified),inactive,inactive,inactive,inactive,–,inactive,inactive,inactive,–,–,–,–,–,inactive,inactive,inactive,inactive,inactive,inactive,inactive
c1ccc2sc(SNC3CCCCC3)nc2c1,inactive,53.9 µM (active) and 61.1 µM (active),inactive,inactive,–,–,inactive,inactive,–,–,inactive,inactive,inactive,inactive,inactive,inactive,inactive,–,inactive,inactive
NNc1ccccc1,inactive,inactive,inactive,inactive,–,inactive,inactive,inactive,–,–,–,–,–,inactive,inactive,inactive,inactive,inactive,inactive,inactive
N#CC(Br)Br,inactive,inactive,inactive,inactive,–,inactive,inactive,–,–,inactive,–,inactive,inactive,–,inactive,inactive,inactive,inactive,inactive,inactive
C[N+](C)(C)Cc1ccccc1,inactive,inactive,inactive,inactive,–,inactive,inactive,–,–,–,inactive,inactive,3.07 µM (active) and 5.49 µM (active),inactive,inactive,inactive,inactive,inactive,inactive,inactive
CN(C)[C@@H]1C(=O)C(C(N)=O)=C(O)[C@@]2(O)C(=O)C3=C(O)c4c(O)cccc4[C@@](C)(O)[C@H]3[C@H](O)[C@@H]12,inactive,inactive,inactive,inactive,–,inactive,inactive,inactive,–,inactive,inactive,–,inactive,inactive,inactive,–,inactive,–,inactive,inactive
CCCC[n+]1ccccc1,inactive,inactive,inactive,inactive,–,inactive,inactive,inactive,–,–,–,inactive,–,inactive,inactive,inactive,inactive,inactive,inactive,inactive
CCCCCCCC[N+](C)(CCCCCCCC)CCCCCCCC,5.44 µM (active) and 6.87 µM (active) and 15.4 µM (active),inactive,inactive,inactive,–,5.75 µM (active) and 6.47 µM (active) and 25.7 µM (active),14.4 µM (active) and inactive and 40.8 µM (active),9.11 µM (active) and 2.58 µM (active) and 20.4 µM (active),–,inactive,–,5.93 µM (active) and inactive and 6.67 µM (active),inactive,–,–,inactive,inactive,54.4 µM (active) and inactive and 17.2 µM (active),–,inactive
